GSIS activator: GLuc luminescence reporter in INS-1E cells, primary screen for activators of glucose-dependent secretion of insulin. 0.61% of 370,000 active. activation, % at 16.6 µM. INS-1E GLuc reporter insulin secretion, 2-3 h;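 active means lowest replicate activation of at least 40%, so every replicate reaches that level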;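 further: 0% = median of neutral control wells and 100% = median of IBMX positive control wells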
HIV Env fusion: blocks HIV Env-driven cell-cell fusion. HeLa-JRFL Env/CEM21 cell fusion, luciferase. inhibition, % at 12.3 µM. 1.1% of 360,000 active;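 active means mean replicate inhibition score of at least 50 and every replicate individually at or above 50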;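 further: 0% = plate neutral controls and 100% = maraviroc near 300 nM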
PGC1a acetyl inh: PGC1a acetylation modulation, inhibitor mode. inhibition, % at 15.6 µM. 0.17% of 350,000 active. AID 651687. U2OS PGC1a acetylation, AlphaScreen anti-acetyl-lysine; with virally co-expressed GCN5 acetyltransferase;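 active means every replicate shows inhibition of at least 40%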;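 further: 0% = neutral control wells and 100% = positive control wells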
MLL AF4-AF9 inh: blocks AF4 peptide binding to human AF9; P42568; inhibition, % at 10 µM; AlphaScreen, biotin-AF4 peptide binding to FLAG-AF9; 0.47% of 350,000 active; AID 651704;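 active means every replicate reaching a set inhibition limit, whatever the replicate mean, cut at about 25% in these data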;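 further: 0% = plate neutral control median and 100% = total signal loss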
Target sequence (P42568 whole entry, looked up): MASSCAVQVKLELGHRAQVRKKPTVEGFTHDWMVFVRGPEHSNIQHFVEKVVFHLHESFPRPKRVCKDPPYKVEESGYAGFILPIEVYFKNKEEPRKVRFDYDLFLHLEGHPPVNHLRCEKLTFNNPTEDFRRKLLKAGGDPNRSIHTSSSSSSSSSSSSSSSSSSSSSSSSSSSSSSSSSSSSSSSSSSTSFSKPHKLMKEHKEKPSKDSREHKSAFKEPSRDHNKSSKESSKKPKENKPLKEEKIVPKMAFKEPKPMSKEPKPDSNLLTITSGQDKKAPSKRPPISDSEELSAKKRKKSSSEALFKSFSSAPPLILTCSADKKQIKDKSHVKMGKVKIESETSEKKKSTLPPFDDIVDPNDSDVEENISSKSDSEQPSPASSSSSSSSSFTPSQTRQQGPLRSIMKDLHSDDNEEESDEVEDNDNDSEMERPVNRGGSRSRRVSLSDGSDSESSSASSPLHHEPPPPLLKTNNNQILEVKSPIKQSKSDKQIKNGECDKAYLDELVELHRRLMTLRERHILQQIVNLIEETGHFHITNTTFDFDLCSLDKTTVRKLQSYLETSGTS
NSD2 HMT inh: NSD2 (human) methyltransferase inhibition | O96028 | NSD2 peptide methylation, AlphaScreen, 120 min | inhibition, % at 12.5 µM | 0.54% of 310,000 active | AID 743445; in the data active means inhibition above about 50%
AlphaScreen art: interferes with AlphaScreen signal, flagging NSD2 false positives | shares compounds with NSD2 HMT inh | AlphaScreen artifact counterscreen, preloaded methylated H4 peptide | AC35, µM (top dose mostly 10 µM), without a hit: top-dose activity change, negative = signal loss | 9.4% of 1,500 active; call rule not given here
An asterisk follows results filed as active; . = no result shown; [ ] = another dose, or the depositor's remark. Only some compounds are listed: those with a hit (about 2.1% of all), similar ones and a draw of the others.

SMILES	GSIS activator	HIV Env fusion	PGC1a acetyl inh	MLL AF4-AF9 inh	NSD2 HMT inh	AlphaScreen art
O=C(O)C1CC(c2ccccc2F)=NO1 (centres undefined)	.	-89	7	.	108*	-7%
COCCNc1nc(-c2ccccc2)nc2ccccc12	36	4	-13	-5	51*	-3%
O=c1[nH]c(-c2ccccc2)nnc1-c1ccccc1	4	-32	2	1	-1	.
Cc1cccc(C)c1OCC(O)CNS(=O)(=O)c1ccccc1C(=O)N1CCCCC1 (centres undefined)	.	26	.	.	105*	-6%
CCOC(=O)c1oc2ccccc2c1CN1CC(C)OC(C)C1 (centres undefined)	16	-20	.	0	8	.
COc1ccc2nc(N(CCN(C)C)C(=O)/C=C/c3cccs3)sc2c1	-33	-1	.	19	0	.
O=C(C[C@@H]1C=C[C@@H](NS(=O)(=O)c2ccccc2)[C@@H](CO)O1)N1CCN(c2ccccc2)CC1	5	.	1	-4	.	.
Cc1nn(-c2ccccn2)c2c1C(=O)C(Br)CC2 (centres undefined)	.	.	-1	.	100*	-1%
CCN1C(Nc2ccccc2)=NC[C@@H]1Cc1ccccc1	10	13	0	-5	.	.
Cc1ccc(N2CN=c3s/c(=C\c4ccccn4)c(=O)n3C2)cc1	.	-50	-8	.	59*	-8%
Cc1ccc(S(=O)(=O)/N=C2\C=C(NS(=O)(=O)c3ccccc3)C(=O)c3ccccc32)c(C)c1	1	49	16	0	5	.
O=C(NNC(=O)c1ccc(NC(=O)C2CC2)cc1)c1ccc(F)cc1	17	2	.	-1	52*	-5%
Cc1ccc(NC(=O)c2ccc(-n3cccn3)nc2)cc1	9	7	-1	-8	0	.
COCCCNC(=O)c1ccc2c3c(onc13)-c1ccccc1C2=O	.	.	-6	.	53*	-14%
CN1CCCCc2c1nc1ccccc1c2N (tested in a mixture with another compound)	.	-107	1	.	83*	1%
CCN(CC)CCCNC(=O)c1cc2c(Cl)nc3ccccc3c2s1	31	-26	.	.	80*	-4%
O=S(=O)(c1ccc(=S)[nH]c1)N1CCOCC1	16	11	.	-3	6	.
CNCc1ccc(OCc2ccccc2)c(OC)c1	.	-50	4	.	53*	-1%
O=C(NC1CCCc2ccccc21)c1ccccc1OC(F)F (centres undefined)	6	-24	2	-2	95*	-1%
CCCN(CC(=O)Nc1ccccc1OC)C(=O)c1cc(S(=O)(=O)NCc2ccccc2)ccc1C	-21	35	.	15	1	.
Cc1cccc(N2CCN(C(=O)CCC(=O)N3CC(C)Oc4ccccc43)CC2)c1C (centres undefined)	.	25	-26	-13	.	.
CC1(Cc2ccc3c(c2)OCO3)C(=O)Nc2ccc(-c3cccc(C(F)(F)F)c3)cc21 (centres undefined)	.	8	-7	-2	-6	.
C=CCN1CCN(C(c2cccc(OC)c2OC)c2nnnn2CCC(C)C)CC1 (centres undefined)	-8	-5	.	4	98*	-4%
Cc1onc(-c2ccccc2)c1-c1n[nH]c(=S)n1-c1ccccc1	.	-60	14	.	0	.
O=C(O)COc1ccccc1/C=N/Nc1ccc(S(=O)(=O)Nc2ccc(Cl)cc2)cc1[N+](=O)[O-]	6	3	.	5	50*	-13%
SMILES	GSIS activator	HIV Env fusion	PGC1a acetyl inh	MLL AF4-AF9 inh	NSD2 HMT inh	AlphaScreen art
CNC[C@H](O)c1cccc(O)c1	-30	27	7	2	.	.
CCc1ccccc1NC(=O)CSc1nc2n[nH]c(C)c2c(=N)n1-c1cccc(OC)c1	-19	.	4	1	58*	-4%
CC1(C)Cc2sc3c(=O)[nH]c(=S)[nH]c3c2CO1	22	2	-9	-2	75*	-2%
COc1ccc(Sc2nnc(-c3ccccc3)cc2C#N)cc1	.	.	13	.	-2	.
Cc1cc2c(N)cccc2nn1	.	20	-3	.	99*	-6%
CCOc1ccc(CCNC(=O)COC(=O)Cc2ccc(F)cc2)cc1OCC	19	-3	6	2	-1	.
N#Cc1cc(-c2ccccc2)nnc1Oc1ccccc1Cl	.	.	9	.	71*	1%
CC1=NOC(=O)/C1=C\c1ccc(-c2ccc(Br)cc2)o1	-1	-265	-11	1	69*	0%
CNc1ccc(Br)cc(C(=O)/C=C/c2ccc(OC)cc2)c1=O	-6	-66	.	.	66*	-11%
O=C(O)c1cc(N/N=C/c2ccc3c(c2)OCO3)ccc1Cl	.	-22	.	-2	75*	-2%
O=C(NCC1CCCN1S(=O)(=O)c1cccs1)c1ccc(Cl)cc1 (centres undefined)	4	-5	.	-1	6	.
O=C(CC1SC2=NCCN2C1=O)Nc1ccccc1 (centres undefined)	.	10	.	.	115*	-3%
Nc1ncc(-c2ccccc2)n1CC1CCCO1 (centres undefined)	.	-139	1	.	123*	-6%
CC(OC(=O)c1cc(S(=O)(=O)Nc2ccc(F)cc2)ccc1Cl)C(=O)Nc1ccc2c(c1)OCCO2 (centres undefined)	-23	.	.	.	-3	.
O=[N+]([O-])c1ccc2nc(-c3ccc(Cl)cc3)[nH]c2c1	-7	-103	.	7	4	.
O=c1[nH]c(NCCO)c(N=Cc2ccccc2)c(=O)[nH]1	2	8	-10	-9	104*	3%
O=C(O)c1[nH]c2ccccc2c1C(c1cc(Cl)cc([N+](=O)[O-])c1O)c1c(C(=O)O)[nH]c2ccccc12	10	3	13	1	55*	-20%
CCn1c(SC(C)C(=O)NCC2CCCO2)nc2scc(-c3ccccc3)c2c1=O (centres undefined)	15	-3	.	6	0	.
CN(C)c1ncc(S(=O)(=O)c2ccc(Cl)cc2)c(-c2ccccc2)n1	.	-28	-6	.	-2	.
CCOC(=O)Nc1ccc([N+](=O)[O-])cc1C	2	.	2	-2	5	.
CCOC(=O)c1cc(=O)n2[nH]c(-c3ccc(C)cc3)cc2n1	.	.	8	.	-5	.
Cc1cc(SCC(=O)Nc2cccnc2Cl)nc2ccccc12	11	13	-2	-3	65*	-4%
CC(C)c1nc2oc3c(NCc4cccnc4)ncnc3c2c2c1CCC2	.	-69	-21	.	-3	.
O=C1C(=O)N(CCS(=O)(=O)c2ccccc2)c2ccc(F)cc21	5	0	3	1	100*	2%
COc1ccccc1CNC(=O)C(NC(=O)Nc1ccccc1)C(C)C (centres undefined)	4	-3	.	0	106*	-4%
CCOC(=O)c1ccc(S(=O)(=O)N2CCN(c3ccccn3)CC2)cc1	4	-1	-11	-20	51*	-1%
Cc1ccc(-n2nc3c(c2NC(=O)C2CC2)CS(=O)(=O)C3)cc1C	9	3	2	-2	-1	.
Nc1cc(=O)[nH]c(SCC(=O)Nc2ccc(Cl)c(Cl)c2)n1	.	-52	-2	.	116*	0%
Cc1ccc2cc(CN(Cc3ccc(F)cc3)Cc3nnnn3C3CCCC3)c(=O)[nH]c2c1	-29	.	.	5	-1	.
CC(=O)N1[C@H](CO)[C@@H](c2ccc(C3=CCCC3)cc2)[C@@H]1CNC(=O)CN(C)C	4	.	4	.	.	.
